{
  "source": "PubChem BioAssay AID504773",
  "about": "(Broad Institute, 2011)",
  "note": "Potency and affinity values are given separately. The source made the active and inactive calls.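 The calls were made as follows: active = polarization signal falls with dose and the fitted half-maximal concentration is at or below ten times the sample's top valid dose; inconclusive = flat curve at 30 to 70% inhibition, or poor fit; inactive = signal rises, flat within 30%, or potency beyond limit.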",
  "data": [
    {"target": "Golgi-associated PDZ and coiled-coil motif-containing protein (Homo sapiens) (UniProt Q9HD26)", "assay": "potency against CAL PDZ-peptide interaction – biochemical, fluorescence polarization, Cerulean-tagged CAL PDZ, cherry-picks, dose response (AID 504773);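 also: 0% = DMSO neutral wells and -100% = excess unlabeled competitor peptide wells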", "details": "CAL PDZ-peptide binding, 1 h; series mostly up to 50 µM; activity change, negative = inhibition: at the top concentration", "values": [
      {"smiles": "COC(=O)C1CCN(C(=O)/C(C)=C\\c2ccccc2)CC1", "activity change, negative = inhibition": "-13.2% (inactive)"},
      {"smiles": "COc1ccc(/C=C/C(=O)Nc2ccc3nc4n(c(=O)c3c2)CCCC4)cc1OC", "activity change, negative = inhibition": "-58.9% (inactive)"},
      {"smiles": "COCCN(Cc1nc(C(c2ccccc2)c2ccccc2)no1)C(C)C", "activity change, negative = inhibition": "6.45% (inactive)"},
      {"smiles": "CC1CCC(NC(=O)c2ccc3c(c2)S(=O)(=O)c2ccccc2C3=O)CC1", "note": "(configuration not stated)", "activity change, negative = inhibition": "14.2% (inactive)"},
      {"smiles": "Cc1ccccc1-n1c(C)c(C#N)c(=O)c(-[n+]2ccccc2)c1[S-]", "activity change, negative = inhibition": "-36.7% (inactive)"},
      {"smiles": "COc1ccc(C(=O)NC2(C(F)(F)F)C(=O)Nc3c2c(=O)[nH]c(=O)n3CCc2ccc(OC)c(OC)c2)cc1", "note": "(configuration not stated)", "activity change, negative = inhibition": "35.8% (inactive)"},
      {"smiles": "COc1cc(NS(=O)(=O)c2ccc(NC(=S)Nc3ccccc3)cc2)nc(OC)n1", "activity change, negative = inhibition": "-0.366% (inactive)"},
      {"smiles": "Cc1cc(/C=C2\\SC(=O)N(C)C2=O)c(C)n1-c1ccc(O)cc1", "activity change, negative = inhibition": "7.87% (inactive)"},
      {"smiles": "CC12CNCC(C)(CN(C3(O)C(=O)Nc4ccc(Br)cc43)C1)C2=O", "note": "(configuration not stated)", "activity change, negative = inhibition": "13.4% (inactive)"},
      {"smiles": "Cc1cccc(C(=O)Nc2nnc(COc3ccccc3)s2)c1", "activity change, negative = inhibition": "-27.5% (inactive)"},
      {"smiles": "C[n+]1ccc(C(=O)Nc2ccccc2Cl)cc1", "activity change, negative = inhibition": "4.9% (inactive)"},
      {"smiles": "C/C(=C/c1ccccc1)C(=O)N1CCN(c2ccccc2)CC1", "activity change, negative = inhibition": "10.4% (inactive)"},
      {"smiles": "COc1ccc(-c2nc3ccccc3o2)cc1OC", "activity change, negative = inhibition": "-10.8% (inactive)"},
      {"smiles": "O=C(NCCc1cnc[nH]1)c1cccs1", "activity change, negative = inhibition": "8.56% (inactive)"},
      {"smiles": "CC(=O)N1CCN(c2ccc(NC(=O)c3cccc(Cl)c3Cl)cc2)CC1", "activity change, negative = inhibition": "11.3% (inactive)"},
      {"smiles": "CC(c1ccccc1)N1CCN(C(=O)CCl)CC1", "note": "(configuration not stated)", "activity change, negative = inhibition": "24% (inactive)"},
      {"smiles": "CC1=NN(C(N)=S)C(=O)C1N=Nc1ccc(Cl)cc1", "note": "(configuration not stated)", "activity change, negative = inhibition": "9.11% (inactive)"},
      {"smiles": "CS(=O)(=O)c1ccc2nc(NC(=O)CN3C(=O)C4CC=CCC4C3=O)sc2c1", "note": "(configuration not stated)", "activity change, negative = inhibition": "7.85% (inactive)"},
      {"smiles": "CCN(CC)Cc1c(O)ccc2c1O/C(=C\\C=C\\c1ccccc1)C2=O", "activity change, negative = inhibition": "-6.76% (inactive)"},
      {"smiles": "CCOC(=O)Cn1ncn(-c2ccc(OC(F)(F)F)cc2)c1=O", "activity change, negative = inhibition": "8.25% (inactive)"},
      {"smiles": "CN=c1scc(C)n1/N=C/c1cc(Br)c(O)c(Br)c1", "activity change, negative = inhibition": "12.3% (inactive)"},
      {"smiles": "CCN(CC)S(=O)(=O)c1ccc(/C=C/C(=O)OCC(=O)N(C)C)cc1", "activity change, negative = inhibition": "-4.78% (inactive)"},
      {"smiles": "Cc1nc2ccc(Br)cn2c1C(=O)N/N=C\\c1ccc(C(C)C)cc1", "activity change, negative = inhibition": "-21% (inactive)"},
      {"smiles": "O=C(NC(=S)NCCCN1CCOCC1)c1ccc(Br)cc1", "activity change, negative = inhibition": "23.6% (inactive)"},
      {"smiles": "CC1=C(C#N)C(Nc2ccc(Cl)cn2)(C(F)(F)F)C(=O)N1", "note": "(configuration not stated)", "activity change, negative = inhibition": "-3.46% (inactive)"},
      {"smiles": "O=C(NCc1ccccc1)c1cc2ccc(O)cc2oc1=O", "activity change, negative = inhibition": "-30.7% (inactive)"},
      {"smiles": "OCC1(CCOc2ccccc2)CCN(CCCn2cccn2)CC1", "activity change, negative = inhibition": "-20.1% (inactive)"},
      {"smiles": "O=S(=O)(c1cccc2ccccc12)N1CCCCC1", "activity change, negative = inhibition": "-41.9% (inactive)"},
      {"smiles": "S=C(NCCc1ccccc1)NC1CCC(NC(=S)NCCc2ccccc2)CC1", "note": "(configuration not stated)", "activity change, negative = inhibition": "18.7% (inactive)"},
      {"smiles": "CCOC(=O)c1ccc(N=C2SC(C(=O)NC)CC(=O)N2Cc2ccc(F)cc2)cc1", "note": "(configuration not stated)", "activity change, negative = inhibition": "10.4% (inactive)"},
      {"smiles": "CC(C)(C)OC(=O)N[C@@H](Cc1c[nH]c2ccccc12)c1nnc(SCC(N)=O)o1", "activity change, negative = inhibition": "13.3% (inactive)"},
      {"smiles": "O=C(NC1CCCCCCC1)c1cc([N+](=O)[O-])ccc1Cl", "activity change, negative = inhibition": "8.36% (inactive)"},
      {"smiles": "Oc1ccc(C=Nc2cccc3ccccc23)c(O)c1", "activity change, negative = inhibition": "9.43% (inactive)"},
      {"smiles": "COc1ccc(OC)c(S(=O)(=O)NCCCn2ccnc2)c1", "activity change, negative = inhibition": "-6.91% (inactive)"},
      {"smiles": "COc1ccc(-n2c(=S)[nH]c3c(sc(=S)n3-c3ccccc3)c2=O)c(OC)c1", "activity change, negative = inhibition": "29.8% (inactive)"},
      {"smiles": "O=C(NCc1ccc(Cl)cc1)C(=O)NCC1OCCN1C(=O)c1ccc(Cl)cc1", "note": "(configuration not stated)", "activity change, negative = inhibition": "19.7% (inactive)"},
      {"smiles": "O=C(O)CC1(CC(=O)Nc2ccc(Br)cc2)CCCCC1", "activity change, negative = inhibition": "25.7% (inactive)"}
    ]}
  ]
}
